This note sets out measurements from PubChem BioAssay (EPA / NIEHS).

Results filed as inconclusive are left out. Calls of active or inactive are those of the source. Rule for the calls: active = hit-call score of the fitted dose curve at least 0.9, where 1 is the maximum; inconclusive = response in the unintended direction; inactive = score below 0.9.

Sequence of Estrogen receptor beta (Homo sapiens) (Q92731 whole entry, looked up, the tested form may be a part): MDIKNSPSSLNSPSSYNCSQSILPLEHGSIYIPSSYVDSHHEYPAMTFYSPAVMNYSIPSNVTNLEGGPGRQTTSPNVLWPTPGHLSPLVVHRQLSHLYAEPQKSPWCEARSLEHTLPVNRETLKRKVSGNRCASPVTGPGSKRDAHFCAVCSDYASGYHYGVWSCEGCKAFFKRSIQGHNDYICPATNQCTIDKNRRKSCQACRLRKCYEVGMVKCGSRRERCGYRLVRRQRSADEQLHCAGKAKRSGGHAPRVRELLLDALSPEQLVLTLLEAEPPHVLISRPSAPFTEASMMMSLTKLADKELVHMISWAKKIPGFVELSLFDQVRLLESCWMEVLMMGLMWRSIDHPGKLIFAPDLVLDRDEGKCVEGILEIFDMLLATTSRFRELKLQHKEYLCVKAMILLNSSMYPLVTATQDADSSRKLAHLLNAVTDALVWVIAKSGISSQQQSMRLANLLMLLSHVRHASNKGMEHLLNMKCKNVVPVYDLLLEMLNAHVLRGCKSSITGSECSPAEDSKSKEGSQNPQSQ

The target of this experiment is Estrogen receptor beta (Homo sapiens) (UniProt Q92731). In words: OT_ER_ERbERb_0480: Odyssey Thera (OT) 8-hour HEK293T Protein-Complementation Assay for Estrogen Receptor-beta/-beta Homodimer (AID 2283357). As to the method:
OT_ER_ERbERb_0480 is a cell-based assay that uses HEK293T, a human kidney cell line, with measurements taken at 8 hours after chemical dosing in a 384-well plate.OT_ER_ERbERb_0480 is one of one assay component(s) measured or calculated from the OT_ER_ERbERb_0480 assay. It is designed to make measurements of protein fragment complementation, a form of binding reporter, as detected with fluorescence intensity signals by Protein-fragment Complementation technology.Data from the assay component OT_ER_ERbERb_0480 was analyzed into 1 assay endpoint. This assay endpoint, OT_ER_ERbERb_0480, was analyzed in the positive analysis fitting direction relative to DMSO as the negative control and baseline of activity. Using a type of binding reporter, measures of receptor for gain-of-signal activity can be used to understand the binding at the pathway-level as they relate to the gene ESR2. Furthermore, this assay endpoint can be referred to as a primary readout, because the performed assay has only produced 1 assay endpoint. To generalize the intended target to other relatable targets, this assay endpoint is annotated to the nuclear receptor intended target family, where the subfamily is steroidal.
Protein-fragment complementation assay, or PCA, is a method for the identification and quantification of protein-protein interactions. In the PCA, the proteins of interest ("bait" and "prey") are each covalently linked to fragments of a third protein (e.g. DHFR, which acts as a "reporter"). Interaction between the bait and the prey proteins brings the fragments of the reporter protein in close proximity to allow them to form a functional reporter protein whose activity can be measured. The OT ER beta / ER beta assay is a homodimer PCA of the ligand binding domain (LBD; amino acids 310-547) of human ER beta stably expressed in HEK293T cells. […] Cells are fixed in 4 percent formaldehyde and stained with Draq5 (BioStatus) to identify cells prior to signal detection. Fluorescent signal in the basal state of the assay is very low and is primarily punctuate and cytoplasmic. Modulation of this assay is quantified as an increase in mean fluorescence intensity in the nucleus (for agonists) or in the nucleus and cytoplasm (antagonists) relative to vehicle controls, and can be quantified on a high content imaging device or a laser scanning cytometer. The latter instrument is favored for this assay because of the rapid mode of data acquisition, the ability to acquire data from the entire cell population in a well (as opposed to a fraction of the well on the high content devices) and the larger dynamic range typically achieved with this instrument. To assess sensitivity of the ER beta/ER beta LBD assay to ligand, cells were treated with the ER agonist 17- beta-estradiol (E2) in 10-point concentration- response format for 8 hours and monitored response on a laser scanning plate cytometer (Acumen eX3; TTP Lab Tech).
Regarding `C=CCc1cc(S(=O)(=O)c2ccc(O)c(CC=C)c2)ccc1O`, the compound was classed as inactive.

For the compound `O=C1CN(N=Cc2ccc([N+](=O)[O-])o2)C(=O)N1`, the call was inactive. Same read-out and setting: as for `CNC(C)=O`, the entry is “inactive”; as for `CCCOc1ccc(S(=O)(=O)N2CCN(CC)CC2)cc1-c1nc2c(CC)n(Cc3ccccn3)nc2c(=O)[nH]1`, “inactive”. Still for that read-out and setting: for `CCN(CC)C(=S)SSC(=S)N(CC)CC` the value was “inactive”; for `OC[C@H]1O[C@@H]2O[C@H]3[C@H](O)[C@@H](O)[C@@H](O[C@H]4[C@H](O)[C@@H](O)[C@@H](O[C@H]5[C@H](O)[C@@H](O)[C@@H](O[C@H]6[C@H](O)[C@@H](O)[C@@H](O[C@H]7[C@H](O)[C@@H](O)[C@@H](O[C@H]1[C@H](O)[C@H]2O)O[C@@H]7CO)O[C@@H]6CO)O[C@@H]5CO)O[C@@H]4CO)O[C@@H]3CO`, “inactive”. `Cc1nccn1-c1ccc(Sc2cccc(C3(C(N)=O)CCOCC3)c2)cc1`: the AC50 – broadly, the concentration giving half of the maximal activity seen – was 32.3 µM (active). Consider `CCOc1ccc2[nH]cc(C(=O)NCc3ccccc3)c(=O)c2n1`, for which the compound was classed as inactive. Same read-out and setting: as for `CCn1nc(C)c2c1C(=O)NCC(c1ccc(O)cc1)=N2`, the entry is “inactive”; as for `O=C(O)c1ccc2c(c1)nc(C(=O)NC1CCN(C3CC3)CC1)n2Cc1cc(-c2ccc(Cl)s2)on1`, “inactive”; as for `O=C(O)CO`, “inactive”. Take `Cc1ccc(S(=O)(=O)NC(=O)NN2CCCCCC2)cc1`: the compound was called inactive. Still for that read-out and setting: for `CCCCC(CC)C(=O)OCCOCCOCCOC(=O)C(CC)CCCC` (stereo not given) the value was “inactive”.

For the compound `NC(N)=O`, the result was inactive. As to `OCCOCCOCCO`, the compound was called inactive.

For `NC(=O)N1c2ccccc2C=Cc2ccccc21`, the compound was classed as inactive. Still for that read-out and setting: as for `CCc1cccc(CC)c1N`, the entry is “inactive”; as for `CCCCCCCCCC`, “inactive”. Take `C[C@@H](Oc1ccc(CNC(=O)c2cccnc2Oc2ccc3c(c2)OCO3)c(F)c1)C(=O)O`: the compound was classed as inactive.

For `CCCCCCCCCCCCCCO`, the compound was called inactive.

Consider `NC(=O)N(O)[C@@H]1COc2cc(OCc3ccccc3)ccc21`, for which the compound was called inactive.

As for `c1ccc2cc3ccccc3cc2c1`, the compound was classed as inactive. Turning to `CCCCCCOC(=O)CC(CC(=O)OCCCCCC)(OC(=O)CCC)C(=O)OCCCCCC`, the call was inactive. For `O=C(O)[C@H](O)[C@@H](O)C(=O)O`, the call was inactive. With `CC(C)C(=O)Nc1ccc([N+](=O)[O-])c(C(F)(F)F)c1`, the result was inactive. Same read-out and setting: as for `COc1cc2c(c(OC)c1OC)-c1ccc(OC)c(=O)cc1[C@@H](NC(C)=O)CC2`, the entry is “inactive”; as for `Cn1cc[nH]c1=S`, “inactive”; as for `CCCc1ccccc1`, “inactive”. On the same count and under the same terms, for `c1ccc2c(c1)-c1cccc3c1c-2cc1ccccc13` the value was “inactive”; for `O=C(NO)C1(NS(=O)(=O)c2ccc(Oc3ccc(F)cc3)cc2)CCOCC1`, “inactive”; for `CCCCCCCC1CCC(=O)O1` (stereo not given), “inactive”. Take `CC(C)CC(C)O` (stereo not given): the outcome was inactive. The same measure, in the same setting: as for `CCCCCCCCCCCCCCCCOS(=O)(=O)O`, the entry is “inactive”; as for `OCc1ccccc1`, “inactive”; as for `OC[C@H]1O[C@@](CO)(O[C@H]2O[C@H](CO)[C@@H](O)[C@H](O)[C@H]2O)[C@@H](O)[C@@H]1O`, “inactive”.

With `Cc1nc(-c2ccccn2)ncc1C(=O)Nn1cc(C)c2cc(F)ccc21`, the outcome was inactive. Regarding `CCc1ccc(O)c(C(C)(C)C)c1`, the AC50 was 11.9 µM (active). In the case of `O=S1(=O)CCCO1`, the call was inactive.

As for `CC(C)c1nnc2ccc(-c3ocnc3-c3cc(F)ccc3F)cn12`, the result was inactive. The same measure, in the same setting: for `CC[C@H](C)C(=O)O[C@H]1C[C@H](O)C=C2C=C[C@H](C)[C@H](CC[C@@H](O)C[C@@H](O)CC(=O)O)[C@H]21` the value was “inactive”.
